Laboratory results published in PubChem BioAssay (NCATS).
Records with an inconclusive call do not appear. The source made the active and inactive calls. Unless noted, the call rests on the fitted dose curve; in most records, active means well fitted curve in the direction sought with a large enough effect; inconclusive means small, poorly fitted or top-dose-only effect, or another doubt; inactive means no such curve, though single readings can be large; an effect the other way counts as inactive or inconclusive.

Key:
[1] = Cell Viability - BJ (AID 421; calls by dose curve;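 further: potency means the concentration at half of the fitted maximal effect; cells exposed to compound for 40 hours at 37 °C before readout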); details: BJ fibroblast viability, qHTS
How it was run: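 Cytotoxicity in human BJ foreskin fibroblasts is scored as loss of cellular ATP after a 40-hour exposure, measured by luciferase luminescence. Controls are DMSO and 100 uM tamoxifen.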

[2] = Cell Viability - MRC5 (AID 434; calls by dose curve;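 further: potency means the concentration at half of the fitted maximal effect; cells exposed to compound for 40 hours at 37 °C; potency reflects cytotoxicity seen as loss of intracellular ATP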); details: MRC5 lung fibroblast viability, qHTS
How it was run: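 ATP luminescence read-out (CellTiter-Glo, 20 min RT) after 40 hr, 37 °C compound exposure of 1500 MRC5 cells/well. Data normalized to DMSO (basal) and 100 uM tamoxifen (100% inhibition); AC50 from standard Hill equation.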

[3] = Cellular Toxicity (caspase-3) HepG2 (AID 654); details: HepG2 caspase-3 activation, luminescence; series mostly up to 92.2 µM;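 further: cells exposed to compound for 16 hours before reading; 0% = DMSO alone and 100% = caspase signal from 100 µM tamoxifen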
How it was run: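 Caspase 3/7 activation is measured as a luminescence increase (aminoluciferin substrate) after 16 h compound exposure of human hepatocarcinoma HepG2 cells. AC50 values are Hill fits, scaled between DMSO baseline and 100 uM tamoxifen stimulation.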

[4] = Cellular Toxicity (caspase-3) Jurkat (AID 655); details: Jurkat caspase-3 activation, luminescence; caspase-3 activation: at 92.2 µM (top of the series), DMSO = 0%, tamoxifen = 100%;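 further: cells exposed to compound for 16 h at 37 °C before reading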
How it was run: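 Jurkat cells (5000/well) in complete medium were treated with compounds for 16 hr at 37 °C, then Caspase-Glo 3/7 luminescence was read after 20 min at room temperature. Data normalized to DMSO (basal) and 100 uM tamoxifen (100%); AC50 from Hill fit.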

[5] = Cellular Toxicity (caspase-3) SHSY5Y (AID 657); details: SH-SY5Y caspase-3 activation; series mostly up to 91.7 µM
How it was run: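 SH-SY5Y human neuroblastoma cells (1500/well) were treated with compounds for 16 h at 37 °C, then Caspase-Glo 3/7 luminescence was read after 1 h at room temperature. Data normalized to DMSO and 10 uM staurosporine; AC50 from Hill fits.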

[6] = Cellular Toxicity (caspase-3) BJ (AID 658); details: BJ fibroblasts, luminescence; Potency: caspase-3 activation; series mostly up to 91.7 µM
How it was run: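 qHTS, BJ fibroblasts, 1000 cells/well; 5 hr preincubation, 16 hr compound, 37 °C; Caspase-Glo 3/7 reagent, 1 hr RT; luminescence. DMSO = 0%, 10 uM staurosporine = 100%. Hill-equation AC50.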

[7] = Cellular Toxicity (caspase-3) MRC-5 (AID 659); details: MRC-5 cells, luminescence, normalized: DMSO 0%, 10 µM staurosporine 100%; series mostly up to 91.7 µM
How it was run: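 MRC-5 fibroblasts, 1500/well; 16 h cpd, 37 °C; Caspase-Glo 3/7, 1 h RT; lumi read. Norm: DMSO = 0%, 10 uM staurosporine = 100%. Hill-fit AC50 from qHTS conc-response.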

[8] = Cellular Toxicity (caspase-3) Mesangial (AID 660); details: mesangial cells, normalized: DMSO 0%, 100 µM tamoxifen 100%; series mostly up to 91.7 µM;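 further: combined caspase 3 and 7 activity read by Caspase-Glo luminescence; cells exposed to compound for 16 h before the caspase read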
How it was run: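 Caspase 3/7 activation measured by Caspase-Glo 3/7 luminescence (20 min, room temperature) following 16 h exposure of mesangial cells (1000/well); AC50 from Hill-equation fit, normalized to DMSO and 100 uM tamoxifen.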

[9] = Cellular Toxicity (caspase-3) SK-N-SH (AID 661); details: SK-N-SH caspase-3 activation, qHTS, DMSO as zero, staurosporine as full; series mostly up to 91.7 µM
How it was run: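 Caspase 3/7 activation was read by luminogenic substrate cleavage after 16 hour treatment of SK-N-SH cells. Signal was scaled between DMSO and 10 uM staurosporine, and concentration-response data were fitted with the Hill equation for AC50.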

[10] = Cellular Toxicity (caspase-3) Hek293 (AID 664); details: HEK293 caspase-3 activation, DMSO = 0%, 100 µM tamoxifen = 100%; at 92.2 µM (top of the series);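 further: cells exposed to compound for 16 h at 37 °C before readout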
How it was run: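 Concentration-response qHTS: caspase 3/7 activation measured by luminescent aminoluciferin substrate cleavage after 16 h compound exposure of Hek 293 cells. AC50 from Hill equation, with DMSO as basal and 100 uM tamoxifen as 100%.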

[11] = Cellular Toxicity (caspase-3) Renal Proximal Tubule (AID 667); details: renal proximal tubule cells, primary cells freshly taken from rat; Potency: caspase-3 activation; series mostly up to 91.7 µM;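 further: cells exposed to compound for 16 hours at 37 °C before detection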
How it was run: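 Primary rat proximal tubule cells, 1000/well, 5 h plating at 37 °C, then compound 16 h at 37 °C. Caspase-Glo 3/7 reagent, 1 h RT, luminescence. Normalized to DMSO (basal) and 10 uM staurosporine (100%); Hill-fit AC50.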

[12] = MultiTox-Fluor Cytotoxicity Assay - LYMP1-001 - Dead Cells (AID 946); details: LYMP1-001 lymphoblastoid cells, dead-cell protease fluorescence; series mostly up to 92.2 µM;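 further: 0% = DMSO and 100% = tetraoctylammonium bromide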
How it was run: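 Seed 2500 LYMP1-001 cells/well, incubate 5 hr at 37 C; add compound, 16 hr at 37 C; add MultiTox-Fluor reagent, 60 min RT; read dead-cell fluorescence Ex/Em=485/520. Normalize to DMSO and 15 uM tetraoctylammonium bromide.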

[13] = Cell Viability - LYMP1-002 - Assay at 16 hr (AID 948); details: LYMP1-002 lymphoblastoid cell viability; series mostly up to 92.2 µM;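 further: 0% = DMSO alone and full effect = 92 µM tetraoctylammonium bromide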
How it was run: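 Human lymphoblastoid cells (LYMP1-002), 2500/well, were preincubated 5 hr at 37 C, then exposed to compounds for 16 hr at 37 C in complete medium. Cellular ATP was read by CellTiter-Glo luminescence after 30 min at room temperature; AC50 from Hill fits.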

[14] = MultiTox-Fluor Cytotoxicity Assay - LYMP1-002 - Live Cells (AID 955); details: LYMP1-002 lymphoblastoid live-cell protease fluorescence viability; series mostly up to 46.1 µM; further: on the % scale 0 is the no-effect control and ±100 the full control effect
How it was run: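 After 16 h compound exposure at 37 C, live LYMP1-002 lymphoblastoid cells (2500/well) were quantified by cleavage of cell-permeant GF-AFC substrate, read at 405/510 nm after 60 min. Concentration-response fitted with Hill equation for AC50.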

[15] = Cell Viability - LYMP1-003 - Assay at 24 hr (AID 963); details: LYMP1-003 lymphoblastoid cell viability; series mostly up to 92.2 µM;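 further: plate controls were DMSO only for no effect and tetraoctylammonium bromide positive control for full effect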
How it was run: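 Concentration-response qHTS: ATP loss measured by CellTiter-Glo luminescence after 24 h compound exposure at 37 C. Cells were LYMP1-003 human lymphoblastoid, 2500 per well. AC50 derived via standard Hill equation modeling.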

[16] = Cell Viability - LYMP2-026 (AID 989); details: LYMP2-026 lymphoblastoid cell viability, qHTS; series mostly up to 92.2 µM; further: on the % scale 0 is the no-effect control and ±100 the full control effect; nearly all actives have a fitted effect of over 50% in size
How it was run: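 Cytotoxicity read as ATP-dependent luminescence (CellTiter-Glo, 30 min room temperature) after 24 h compound treatment at 37 C. LYMP2-026 lymphoblastoid line seeded at 2500 cells/well; AC50 derived by standard Hill equation.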

[17] = Cell Viability - LYMP1-002 - Assay at 24 hr (AID 993); details: LYMP1-002 lymphoblastoid cells viability; series mostly up to 92.2 µM; further: on the % scale 0 is the no-effect control and ±100 the full control effect
How it was run: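 qHTS cytotoxicity at 24 h: CellTiter-Glo ATP luminescence in lymphoblastoid line LYMP1-002 incubated with compound at 37 °C. Concentration-response modeled with the Hill equation for AC50; tetraoctylammonium bromide served as positive control.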

[18] = qHTS Assay for Identification of Small Molecule Inducers of Hypoxia Response (AID 2120; active means well fitted curve in the direction sought with a large enough effect in the signal ratio, with a control signal flat, not every such curve was filed as active; the % refers to the signal ratio; further: 0% is about no effect); details: hypoxia response reporter cells, beta-lactamase ratio readout; series mostly up to 104 µM
How it was run: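 Reporter induction read as the CCF4 blue/green (460nm/530nm) emission ratio after 2.5 h dye loading at room temperature. ME-180 HRE-beta-lactamase cells received titrated compounds for 17 h at 37 degrees Celsius; AC50 values derived.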

[19] = biological target: Peroxisome proliferator-activated receptor alpha (Homo sapiens) (UniProt Q07869); assay: qHTS assay for small molecule agonists of the peroxisome proliferator-activated receptor alpha (PPARalpha) signaling pathway (AID 651778); details: PathHunter PPARalpha complementation, chemiluminescence, 6 h; max response: stronger effect = higher value; further: potency means the concentration at half of the fitted maximal effect; on max response: % of control where 0% means no effect
How it was run: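 Enzyme-fragment complementation assay in which ligand-bound PPARalpha translocates and forms an active enzyme that generates chemiluminescence. Cells were plated overnight, exposed to compound for 6 hr at 37 C, and then given detection reagent for 60 min at room temperature.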

[20] = qHTS assay for cell viability of the p53RE-bla HCT-116 cell line (AID 743292); details: p53RE-bla HCT-116 viability, ATP luminescence, 16 h; series mostly up to 95 µM; further: on the % scale 0 is the no-effect control and ±100 the full control effect; nearly all actives have a fitted effect of over 55% in size
How it was run: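 After plating at 4,000 cells per well and a 5 h rest at 37 C, HCT-116 cells carrying p53RE-bla received test chemicals in DMSO. Sixteen hours later at 37 C, CellTiter-Glo was added and luminescence recorded following 30 min at room temperature.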

Peroxisome proliferator-activated receptor alpha (Homo sapiens), sequence (Q07869 whole entry, looked up, the tested form may be a part): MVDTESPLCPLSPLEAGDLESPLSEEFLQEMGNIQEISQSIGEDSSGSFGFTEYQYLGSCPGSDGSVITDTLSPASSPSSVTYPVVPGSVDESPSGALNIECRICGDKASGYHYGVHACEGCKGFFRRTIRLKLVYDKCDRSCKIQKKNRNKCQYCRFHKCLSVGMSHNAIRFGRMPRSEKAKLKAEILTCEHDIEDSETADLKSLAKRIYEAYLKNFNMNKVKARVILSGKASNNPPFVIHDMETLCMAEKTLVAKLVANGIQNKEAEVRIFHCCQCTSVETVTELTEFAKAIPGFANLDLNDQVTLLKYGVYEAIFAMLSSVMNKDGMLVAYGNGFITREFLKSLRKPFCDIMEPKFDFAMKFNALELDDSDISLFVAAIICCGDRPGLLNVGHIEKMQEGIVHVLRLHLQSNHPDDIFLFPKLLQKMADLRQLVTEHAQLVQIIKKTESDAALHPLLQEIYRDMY

CCOC(=O)C1OC1c1ccccc1 (stereo not given)
inactive: Potency [1] > 92 µM | Potency [2] > 92 µM | Potency [3] | Potency [4] | Potency [5] | Potency [6] | outcome [7] | outcome [8] | outcome [9] | caspase-3 activation [10] 0.955% | Potency [11] | Potency [12] | Potency [13] | outcome [14] | Potency [15] | Potency [16] | Potency [17] | Potency [18] | max response [19] -1.32% | Potency [20]

C/C(Cl)=C/CCl
inactive: Potency [1] > 92 µM | Potency [2] > 92 µM | Potency [3] | Potency [4] | Potency [5] | Potency [6] | outcome [7] | outcome [8] | outcome [9] | caspase-3 activation [10] -0.884% | Potency [11] | Potency [12] | Potency [13] | outcome [14] | Potency [15] | Potency [16] | Potency [17] | Potency [18] | max response [19] -4.68% | Potency [20]

OCC(CBr)(CBr)CBr
inactive: Potency [1] > 92 µM | Potency [2] > 92 µM | Potency [3] | Potency [4] | Potency [5] | Potency [6] | outcome [7] | outcome [8] | outcome [9] | caspase-3 activation [10] 0.713% | Potency [11] | Potency [12] | Potency [13] | outcome [14] | Potency [15] | Potency [16] | Potency [17] | Potency [18] | max response [19] 1.63% | Potency [20]

CCCCCCCCOc1ccc(C(=O)O)cc1
inactive: Potency [1] > 92 µM | Potency [2] > 92 µM | Potency [3] | Potency [4] | Potency [5] | Potency [6] | outcome [7] | outcome [8] | outcome [9] | caspase-3 activation [10] -2.79% | Potency [11] | Potency [12] | Potency [13] | outcome [14] | Potency [15] | Potency [16] | Potency [17] | Potency [18] | Potency [20]
active: Potency [19] 7.08 µM

CC(=O)OCc1ccc2c(c1)OCO2
inactive: Potency [1] > 92 µM | Potency [2] > 92 µM | Potency [3] | Potency [4] | Potency [5] | Potency [6] | outcome [7] | outcome [8] | outcome [9] | caspase-3 activation [10] -3.09% | Potency [11] | Potency [12] | Potency [13] | outcome [14] | Potency [15] | Potency [16] | Potency [17] | Potency [18] | max response [19] -4.72% | Potency [20]

C=Cc1cccc(C)c1
inactive: Potency [1] > 92 µM | Potency [2] > 92 µM | Potency [3] | Potency [4] | Potency [5] | Potency [6] | outcome [7] | outcome [8] | outcome [9] | caspase-3 activation [10] -0.822% | Potency [11] | Potency [12] | Potency [13] | outcome [14] | Potency [15] | Potency [16] | Potency [17] | Potency [18] | max response [19] -4.17% | Potency [20]
